# In the library only some 0.85% were active in any assay of this set; here they are far more common.
# CCT modulator: modulators of cytosolic chaperonin (CCT/TRiC) activity; purified chaperonin ATPase assay, HTRF ADP detection, 30 min; activity change, % (test concentration not listed), hits read low; actives 0.3% (n = 360,000); AID 651819; in the data active means activity change below about -30%
#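 ATPase activity: ADP formed was measured by HTRF Transcreener (665/615 nm ratio) after 30 min at 37 deg C with 10 uM ATP. Compounds screened at one 76 uM concentration against 40 or 20 nM TRiC in Tris pH 7.4/KCl/MgCl2/DTT buffer.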
# MmCpn inh: inhibitors of Methanococcus maripaludis chaperonin TRiC (MmCpn); purified Mm-Cpn ATPase, ADP Transcreener TR-FRET; Potency, µM (top dose mostly 76.9 µM), actives largely listed as inhibitors; actives 0.031% (n = 330,000); AID 504842; further: nearly all actives have a fitted effect of over 80% in size
#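 25 nM Mm-CPN + cpd, 10 min 37°C; + 10 uM ATP, 30 min 37°C; buffer 30 mM Tris pH 7.4, 100 mM KCl, 5 mM MgCl2, 1 mM DTT; Transcreener ADP HTRF detection 30 min RT.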
# Glioma ERSR ind: ER stress response induction in glioma; actives 0.02% (n = 420,000); Potency, µM, hits mostly activators; U87-MG GRP78 promoter luciferase reporter, 16 h; further: series mostly up to about 76 µM; nearly all actives have a fitted effect of over 35% in size
#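 ERSR induction read as luciferase luminescence (Bright-Glo, 10 min at room temperature) in stably transfected human U87-MG glioma cells exposed to compounds for 16 h, using GRP78 as sensor.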
# GLS inh: blocks human kidney-isoform glutaminase activity; O94925; GLS enzymatic activity, qHTS titration; Potency, µM (doses to about 45.5 µM), most hits filed as inhibitors; actives 0.21% (n = 410,000); AID 624170
#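 Glutamate formation by hKGA was monitored fluorometrically using coupled glutamate oxidase, HRP and Amplex Red. Substrate was added as 1 mM L-glutamine solution; incubation was 30 min at RT after an initial read.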
# Akt phos inh: blocks phosphorylation of Akt; actives 0.32% (n = 360,000); Neuro2A IGF-stimulated pAkt S473 HTRF, 20 min; hits give low values; AID 651550; activity change, % for hits at 50 µM; in the data active means activity change below about -80%; inconclusive means mostly about -51% to -80%
#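 Neuro2A cells (4,500/well, DMEM with 0.5% FBS) were treated with compound at a single 50 µM final concentration, stimulated with 6 nM IGF for 20 min at 37 °C, and lysed. Phospho-Akt Ser473 was read by HTRF as 665/615 ratio ×10^4.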
# IDH1 R132H inh: human IDH1 R132H inhibition. IDH1-R132H enzyme, NADPH consumption, diaphorase/resazurin fluorescence. Potency, µM (series often up to 76.6 µM), hits mostly inhibitors. actives 0.093% (n = 390,000); further: nearly all actives have a fitted effect of over 65% in size
# Target sequence (O75874 whole entry R132H, stated change not applied): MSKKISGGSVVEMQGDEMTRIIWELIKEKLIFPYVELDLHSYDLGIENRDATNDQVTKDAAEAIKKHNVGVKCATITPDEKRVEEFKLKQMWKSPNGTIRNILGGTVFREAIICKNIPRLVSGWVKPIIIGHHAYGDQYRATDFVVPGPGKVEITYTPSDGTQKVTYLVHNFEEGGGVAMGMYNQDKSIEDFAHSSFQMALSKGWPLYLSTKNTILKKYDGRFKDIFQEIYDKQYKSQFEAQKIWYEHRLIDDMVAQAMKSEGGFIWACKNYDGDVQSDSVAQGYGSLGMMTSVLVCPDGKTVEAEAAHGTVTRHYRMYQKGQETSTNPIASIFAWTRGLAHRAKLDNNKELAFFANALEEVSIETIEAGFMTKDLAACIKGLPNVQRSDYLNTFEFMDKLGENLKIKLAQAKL
#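 IDH1-R132H (0.5 ug/mL) preincubated 30 min with compound, then NADPH (0.016 mM) and alpha-KG (2 mM) added; 80 min at RT, pH 7.5. Remaining NADPH coupled via diaphorase/resazurin to fluorescence (540/590 nm); concentration-response curves normalized to no-enzyme control.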
# Resorufin autofl: autofluorescence interference, mutant IDH1 hit counter-screen | shares compounds with IDH1 R132H inh | Resorufin detection reagent fluorescence interference, cell-free | inhibition of signal, % at 51.2 µM | 750 tested, under 10 active
# IDH1 WT: selectivity of mutant IDH1 inhibitors: human wild-type IDH1 | shares compounds with IDH1 R132H inh | WT IDH1 enzyme, NADPH diaphorase/resazurin fluorescence | Potency, µM (highest dose often 115 µM), hits mostly inhibitors | actives 9% (n = 750); further: nearly all actives have a fitted effect of over 55% in size
# Target sequence (O75874 whole entry, looked up): as the sequence (O75874 whole entry R132H, stated change not applied) above, with H132R counted along it
# IDH1 R132H conf: confirmation of human mutant IDH1 inhibitors; shares compounds with IDH1 R132H inh; actives 83% (n = 750); IDH1 R132H enzyme, NADPH diaphorase/resazurin fluorescence; Potency, µM (titrated, usually from 76.6 µM), actives largely listed as inhibitors; AID 624002; further: nearly all actives have a fitted effect of over 50% in size
# Hits are given with their value; – = inactive; ? = inconclusive; · = not tested or not shown. Unless noted, the call rests on the fitted dose curve; in most records, active means well fitted curve in the direction sought with a large enough effect; inconclusive means small, poorly fitted or top-dose-only effect, or another doubt; inactive means no such curve, though single readings can be large; an effect the other way counts as inactive or inconclusive.
SMILES,CCT modulator,MmCpn inh,Glioma ERSR ind,GLS inh,Akt phos inh,IDH1 R132H inh,Resorufin autofl,IDH1 WT,IDH1 R132H conf
Cc1ccccc1C(=O)Nc1ccccc1NC(=O)c1ccccc1Br,–,–,–,–,–,–,·,·,·
COc1ccc(-c2cc(-c3nnc(COC(=O)c4ccc(O)cc4)o3)c3ccccc3n2)cc1OC,–,–,–,–,–,?,–,–,?
COc1cc(CN2CCOc3ccc(C(O)c4cccnc4)cc3C2)cc(OC)c1 (configuration not stated),·,·,–,·,·,·,·,·,·
O=C(NCC1Cc2cc(F)cc(-c3cnccn3)c2O1)c1cccc(-c2ccccc2F)c1 (configuration not stated),·,·,–,·,·,·,·,·,·
CNC(=O)/C(C#N)=C/c1c(N(Cc2ccccc2)Cc2ccccc2)nc2c(C)cccn2c1=O,–,–,–,–,–,52.1µM,–,–,14.1µM
COc1cc(C2C3CN(C)CC=C3C(C#N)=C(N)C2(C#N)C#N)ccc1OC(C)C (configuration not stated),–,–,–,–,–,?,–,–,–
CCOc1ccccc1N(C(=O)c1snc(C(N)=O)c1N)C(C(=O)NC1CCCC1)c1ccco1 (configuration not stated),–,–,–,–,–,?,–,–,40µM
CCOC(=O)CSC1=C(C#N)C(c2ccccc2OCC)C(C#N)C(=O)N1 (configuration not stated),–,–,–,–,–,46.5µM,–,–,50.1µM
CCN1CCN(C(=O)c2ccc3c(c2)N(Cc2ccc(C)cc2)CCS3)CC1,–,–,–,–,–,–,·,·,·
CCNC(=O)/C(C#N)=C/c1c(N(Cc2ccccc2)Cc2ccccc2)nc2ccccn2c1=O,–,–,–,–,–,?,–,–,20µM
COc1cc(=O)n2c(c1C(=O)NCc1ccco1)CCN(Cc1ccc(F)cc1Cl)CC2,·,·,–,·,·,·,·,·,·
CCC1CN(CCC(=O)NC2CCOC(C)(C)C2)Cc2cc(OC)ccc2O1 (configuration not stated),·,·,–,·,·,·,·,·,·
Cc1ccc2cc(CNCc3cccc4ccccc34)c(N3CCC(O)CC3)nc2c1,·,·,–,·,·,·,·,·,·
C=CCSC1=C(C#N)C(c2ccccc2OCC)C(C#N)C(=O)N1 (configuration not stated),–,–,–,–,–,?,–,–,44.7µM
COCC1CCCN(Cc2ccc3c(c2)CN(C(=O)c2sc(C)nc2C)CCO3)C1 (configuration not stated),·,·,–,·,·,·,·,·,·
CC[C@H](c1ccccc1)c1noc(CCN(CC)CC)n1,·,·,–,–,·,·,·,·,·
COc1ccc(Br)cc1CN(C)C(=O)c1ccccc1SCC(=O)N1CCCC1,–,·,–,–,–,46.5µM,–,–,35.5µM
Cc1cc(C#N)c(C)c(SCc2[nH]nc3c2C(c2ccccc2)C(C#N)=C(N)O3)n1 (configuration not stated),–,–,–,·,·,?,–,?,35.5µM
C/C(=N/Nc1ccc(C(=O)O)cc1)c1ccc2c(c1)Nc1ccccc1S2,–,·,–,–,–,–,·,·,·
CC1CCc2nc(NC(=O)CN3CCN(c4ccc(F)cc4)CC3)sc2C1 (configuration not stated),–,–,–,–,–,–,·,·,·
OC1(c2ccc3c(c2)CN(Cc2ccco2)CCO3)CCN(c2ccccc2F)CC1,·,·,–,·,·,·,·,·,·
CCOc1ccccc1N(C(=O)c1snc(C(N)=O)c1N)C(C(=O)NCc1ccccc1)c1ccc(O)cc1 (configuration not stated),–,–,–,–,–,?,–,–,13µM

# Bioassay records deposited in PubChem BioAssay by National Center for Advancing Translational Sciences (NCATS).
